# Bioassay records as filed in PubChem BioAssay.
# Abeta yeast res: restores growth of yeast expressing A-beta42 peptide; yeast expressing A-beta42, growth rescue, OD600, 48 h; response scale: 0% DMSO, 100% iron-clioquinol control; Potency, µM (highest dose often 46.1 µM), most hits filed as activators; actives 0.063% (n = 410,000); AID 1347071; further: nearly all actives have a fitted effect of over 55% in size
#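 Yeast growth medium received pinned compounds, then yeast cells expressing toxic A-beta were added; plates incubated at 30 C for 48 hr. Growth read as absorbance at 600 nm, normalized to DMSO and equimolar FeCl3 plus clioquinol controls.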
# aSyn rescue: alpha-synuclein toxicity inhibition in yeast; Yeast expressing alpha-synuclein, growth rescue, BacTiter-Glo, 24 h; Potency, µM (highest dose often 46.1 µM), for the others: at the highest dose growth rescue (activation), actives largely listed as activators; actives 0.14% (n = 370,000); further: % of control where 0% means no effect; nearly all actives have a fitted effect of over 65% in size
#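 Galactose-induced alpha-syn yeast (OD600=0.02, raffinose-pregrown) + pinned cpd, 24 hr, 30 deg C; growth by BacTiter-Glo luminescence. Growth restoration scores as activation.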
# FUS yeast rescue: suppressors of FUS proteinopathy in yeast; S. cerevisiae FUS-expressing, growth rescue, OD600, 24 h; Potency, µM (highest dose often 76.6 µM), hits mostly activators; actives 0.24% (n = 390,000);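 further: plate controls were DMSO vehicle for no effect and reference control for full effect; nearly all actives have a fitted effect of over 55% in size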
#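 Yeast FUS proteinopathy model; galactose-induced FUS (2%), starting OD 0.005. Cpds in dilution series, 24hr, 30C, 99% humidity. Abs 600 nm growth. Pos ctrl CP55940 (top 92uM final); neg ctrl DMSO.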
# TDP43 rescue: TDP-43 toxicity inhibition in yeast; TDP-43 expressing yeast growth rescue, BacTiter-Glo, 24 h; Potency, µM (series often up to 46.1 µM), without a hit: top-dose growth rescue (activation), most hits filed as activators; actives 1.8% (n = 410,000); further: % of control where 0% means no effect; nearly all actives have a fitted effect of over 50% in size
#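 Cell-based yeast growth screen: TDP-43 expression induced in galactose, inoculum OD600=0.02 after raffinose pregrowth to mid-log. Read-out BacTiter-Glo luminescence at 24 hr, 30 deg C; inhibition of toxicity seen as signal increase.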
# * marks the source's active call; other numbers are inactive results; i = inactive; u = inconclusive; x = no result given. Only some compounds are listed: those with a hit (about 2.1% of all), similar ones and a draw of the others. The call rests on the fitted dose curve; in most records, active means well fitted curve in the direction sought with a large enough effect; inconclusive means small, poorly fitted or top-dose-only effect, or another doubt; inactive means no such curve, though single readings can be large; an effect the other way counts as inactive or inconclusive. Potency means the concentration at half of the fitted maximal effect.
SMILES,Abeta yeast res,aSyn rescue,FUS yeast rescue,TDP43 rescue
O=C(Nc1sc2c(c1-c1nc3ccccc3s1)CCNC2)C(F)(F)F,x,x,i,x
COc1cccc(C2c3[nH]c4ccccc4c3C[C@H]3C(=O)N(c4ccccc4C(=O)N4CCC(C(=O)O)CC4)C(=O)N23)c1 (stereo partly drawn),i,3%,28µM*,16%
Cc1ccc(CNS(=O)(=O)c2ccc(Cl)s2)cc1,i,9%,i,13µM*
NNC(=O)C1COc2cc3ccccc3cc2O1 (stereo not drawn),i,-1%,i,24%
CCS(=O)(=O)NCCc1csc(-c2cccnc2)n1,i,0%,i,u
CC(=O)Oc1ccc2c(=O)oc(-c3ccccc3C)nc2c1,i,-1%,i,14µM*
CCCN(Cc1ccccc1)C(=S)Nc1ccc(F)cc1,i,-3%,i,18µM*
CCN1C(=O)[C@H]2[C@@H](c3ccc(-c4ccc5c(c4)OCO5)cc3)N[C@@](Cc3ccccc3)(C(=O)OC)[C@H]2C1=O,i,-2%,i,-2%
O=C(CN1C(=O)CC(c2ccco2)Sc2ccccc21)Nc1ccc(Br)cc1 (stereo not drawn),i,8%,i,4%
O=C1N(Cc2ccccc2Cl)c2ccccc2C1(O)c1c[nH]c2ccccc12 (stereo not drawn),i,x,u,16µM*
COc1cc(-n2c(C)nc3cc(C(=O)N4CCCC4)ccc32)cc(OC)c1OC,x,x,i,x
COc1ccc(C(=O)O/N=C(\N)c2ccccc2)cc1,i,-69%,i,u
Nc1ccc(C#Cc2ccccc2)cc1,i,5%,i,14µM*
CC1CC1c1ccc(/C=C(\C#N)C(=O)Nc2ccc(Cl)cc2)o1 (stereo not drawn),i,-15%,x,24%
COc1cccc(CNC(=O)c2ccc(F)c(S(=O)(=O)N3CCCCC3)c2)c1,i,0%,35µM*,u
CC(C)Sc1nnc2c3ccccc3n(C)c2n1,x,-11%,x,x
COc1ccc(CCNC(=O)c2oc3ccc(OC)cc3c2C)cc1,i,-6%,i,4µM*
CCOc1ccccc1NC(=S)Nc1ncccc1C,i,-11%,x,14µM*
Cc1cccc(-n2ccnc2SCC(=O)Nc2nccs2)c1,i,-1%,i,22%
COc1cccc(-c2cc(C(=O)N3CCN(c4ncccn4)CC3)c3ccccc3n2)c1,i,4%,x,18µM*
N#CCSc1nc2c(cc1C#N)CCCCCC2,i,14%,i,16µM*
Nc1cc2c(cc1[N+](=O)[O-])-c1ccccc1C2=NO,i,9%,x,3.5µM*
CN1C(=O)Cc2cc(S(=O)(=O)NCc3ccc(Cl)cc3)ccc21,i,x,i,u
CC(C)OC(=O)NCCOC(=O)Nc1ccc(Cl)c(Cl)c1,i,9%,i,11µM*
COc1ccc(N2CCC(CNC(=S)Nc3cc(C)ccc3C)C2)cc1 (stereo not drawn),u,u,i,14µM*
SMILES,Abeta yeast res,aSyn rescue,FUS yeast rescue,TDP43 rescue
Cc1ccc(-c2cc(-c3n[nH]c(=S)o3)c3ccccc3n2)cc1,i,-14%,i,u
CC1CCc2nc(NC(=O)C3COc4ccccc4O3)sc2C1 (stereo not drawn),u,-1%,i,35µM*
O=C(c1cccc(F)c1)N1CCC(c2nc3ccccc3s2)CC1,i,4%,i,13µM*
CN(C)[C@H]1CCN(c2cccc3c2S(=O)(=O)N(C2CC2)CCCO3)C1,x,x,i,x
O=C(Nc1nnc(-c2cccs2)o1)c1cccc(Oc2ccccc2)c1,i,u,i,4µM*
Cc1ccc(C(=O)NCc2ccc3c(c2)CCN3C(=O)c2ccc(C)cc2)cc1,i,x,i,2%
O=S(=O)(NCCc1ccccc1)c1ccc(Br)s1,i,5%,i,u
CCOc1ccc(NS(=O)(=O)c2cnc(Cl)c(Cl)c2)cc1,i,8%,x,-61%
CCOCC(=O)Nc1cc(C(F)(F)F)ccc1Oc1cccc(Br)c1,u,-7%,i,u
CC1=C(C(=O)N2CCOCC2)CC(CC(=O)NC2CC2)C(=O)N1Cc1ccc(C(C)(C)C)cc1 (stereo not drawn),i,-3%,i,1%
Cc1c(C(=O)NCCCN2CCCCC2)oc2ccc3c(c12)C(O)CC1(CCCCC1)O3 (stereo not drawn),i,-2%,i,-2%
